G6PDH CS – L. mesenteroides G6PDH inhibitors, counter-screen for G6PDH-coupled screening assays, biochemical, Leuconostoc mesenteroides enzyme. 200,000 tested, 0.12% active. inhibition, % at 5 µM. glucose-6-phosphate dehydrogenase [Leuconostoc mesenteroides]. Purified L. mesenteroides G6PDH, diaphorase/resazurin coupled fluorescence, 45 min. AID 1020, 2008; in the data active = inhibition above about 50%
M18AAP inhibitor – PfM18AAP inhibitors, malaria aminopeptidase, primary screen, biochemical, QFRET, recombinant enzyme; H-Glu-NHMec fluorogenic cleavage; M18 aspartyl aminopeptidase (Plasmodium falciparum 3D7); inhibition, % at 7.35 µM; 290,000 tested, 1.2% active; AID 1822, 2009;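 active = inhibition above the campaign mean inhibition over all tested compounds plus 3 SD, cut at about 28% in these data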;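 also: 0% = plate median of test compound wells and 100% = 2 mM ZnCl2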
HDAC3 inhib – HDAC3 deacetylase inhibitors, primary screen, biochemical, fluorescence, cell-free homogeneous | 320,000 tested, 0.15% active | recombinant HDAC3, fluorogenic peptide/trypsin coupled | Histone deacetylase 3 (Homo sapiens), O15379 | inhibition, % at 8.3 µM; in the data active = inhibition above about 26%, passing the limit was not always enough; inconclusive = no clear call, values can overlap the other calls
Target sequence (O15379 whole entry, looked up): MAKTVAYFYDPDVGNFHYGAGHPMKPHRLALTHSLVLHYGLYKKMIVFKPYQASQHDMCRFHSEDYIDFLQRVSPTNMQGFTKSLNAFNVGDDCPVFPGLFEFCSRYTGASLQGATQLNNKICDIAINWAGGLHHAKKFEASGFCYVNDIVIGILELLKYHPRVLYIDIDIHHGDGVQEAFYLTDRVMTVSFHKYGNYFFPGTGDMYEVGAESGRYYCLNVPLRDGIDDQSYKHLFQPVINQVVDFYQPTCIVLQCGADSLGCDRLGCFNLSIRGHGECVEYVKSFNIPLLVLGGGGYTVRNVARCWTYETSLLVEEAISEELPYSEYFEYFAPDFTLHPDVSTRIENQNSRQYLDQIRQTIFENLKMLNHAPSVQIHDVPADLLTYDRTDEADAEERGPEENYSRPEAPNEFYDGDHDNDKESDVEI
UBC9 SUMO inh – inhibitors of in vitro SUMOylation cascade, primary screen, biochemical, HTRF, uHTS. HTRF SUMOylation assay, SAE1/SAE2 + UBC9. inhibition, % at 35 µM. 290,000 tested, 0.36% active; in the data active = inhibition above about 50%, passing the limit was not always enough; inconclusive = no clear call, values can overlap the other calls
Target sequence (P63279 whole entry, looked up): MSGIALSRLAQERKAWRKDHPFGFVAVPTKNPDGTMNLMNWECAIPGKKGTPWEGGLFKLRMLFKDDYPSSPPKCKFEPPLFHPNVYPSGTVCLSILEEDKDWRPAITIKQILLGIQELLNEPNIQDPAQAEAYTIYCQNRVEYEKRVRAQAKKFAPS
p97 inhibitor – inhibitors of human p97 ATPase, primary screen, biochemical; Transitional endoplasmic reticulum ATPase (Homo sapiens), P55072; recombinant p97 ATPase, Kinase-Glo ATP luminescence, 3 h; inhibition, % at 8 µM; 220,000 tested, 0.42% active; AID 1481, 2009; in the data active = inhibition above about 15%;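 also: 0% = DMSO vehicle and 100% = wells lacking enzyme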
PHOSPHO1 block – PubChem AID 1565 | recombinant PHOSPHO1, absorbance phosphatase assay | 290,000 tested, 1.1% active | inhibition, % at 13.3 µM; in the data active = inhibition above about 60%
p97 inh conf – p97 ATPase inhibitors, retest, confirmation, biochemical; shares compounds with p97 inhibitor; recombinant p97 ATPase, Kinase-Glo ATP luminescence; inhibition, % at 8 µM; 760 tested, 44% active; AID 1517, 2009;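 active = percent inhibition of p97 ATPase above a set limit, the primary screen's mean plus 3 SD, cut at about 15% in these data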;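 also: 0% = DMSO wells and 100% = wells lacking p97 protein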
The depositor's hits bear a star; u = inconclusive; x = not tested or not shown. Most compounds without a hit are left out; they make up all but 2.5% or so of the library.

SMILES | G6PDH CS | M18AAP inhibitor | HDAC3 inhib | UBC9 SUMO inh | p97 inhibitor | PHOSPHO1 block | p97 inh conf
Cc1cccc(CN2C(=O)N/C(=C/c3cc(C)n(-c4ccccn4)c3C)C2=O)c1 | -9.5 | -9.2 | 15.2 | -2.0 | 2.2 | 5.5 | x
CC1=NN(c2ccccc2)C(=O)C1 | 4.9 | 5.7 | 1.6 | 94.1 | 20.5* | 1.1 | 6.1
Nc1nc(CCl)nc(Nc2ccc3ccccc3c2)n1 | x | 3.3 | x | -14.8 | 36.2* | 16.0 | 37.8*
COc1cc(-c2nnc(SCC(=O)c3cc(C)n(CC4CCCO4)c3C)o2)cc(OC)c1OC (centres undefined) | -20.7 | 6.8 | 5.3 | 7.8 | -2.1 | 3.6 | x
CC1=NN(Cc2ccccc2)C(=O)C1 | 0.3 | 11.0 | 4.0 | 17.1 | 21.2* | -18.5 | 0.9
O=S(=O)(Nc1cc2nc3ccccc3nc2n1Cc1ccccc1)c1ccc(Cl)cc1 | 49.4 | 28.3* | -7.9 | 100.4 | 30.5* | -12.9 | 43.4*
Cc1cccc(C(C)C)c1NC(=O)CN1C(=O)NC2(CCc3ccccc32)C1=O (centres undefined) | x | x | 0.7 | x | x | x | x
CC1=NN(Cc2ccccc2)C(=O)C1C(c1ccc(Cl)cc1)C(C#N)C#N (centres undefined) | -6.5 | 11.4 | 1.6 | -8.5 | 17.8* | 0.7 | 9.0
C#CCOCCOCCOCCNc1nc(N2CCN(C(=O)[C@H](Cc3ccc(O)cc3)n3cc([C@@H](N)C(C)CC)nn3)CC2)nc(N2CCN(C(=O)[C@H](Cc3cc4ccccc4[nH]3)n3cc([C@@H](N)C(C)CC)nn3)CC2)n1 (some centres undefined) | 3.9 | -7.7 | u | -15.3 | 25.4* | 21.9 | 13.2
COc1ccc(-n2c(N)c(C(=O)NCC3CCCO3)sc2=S)cc1 (centres undefined) | 5.4 | 1.9 | 4.9 | 13.1 | 0.2 | 39.0 | x
Cc1cc(NC(=O)c2ccc3c(c2)OCCO3)ccc1NC(=O)c1cc2ccccc2o1 | 10.3 | -11.8 | 12.3 | 22.9 | 16.4* | 43.9 | 15.2*
CC(NC(=O)C(c1ccccc1)c1ccccc1)C(=O)N1CCCCC1 (centres undefined) | -3.8 | 1.3 | 3.1 | 8.0 | -3.7 | 37.9 | x
O=[N+]([O-])c1c(NCc2ccco2)ccc2nonc12 | x | 17.1 | u | 45.7 | 18.1* | 3.1 | 9.1
O=[N+]([O-])c1ccc(/C=N/N=C/c2ccc([N+](=O)[O-])o2)o1 | 45.6 | 18.0 | x | 18.0 | -2.6 | 8.4 | x
c1ccc(CN2CCN(c3ncnc4c3[nH]c3ccccc34)CC2)cc1 | 1.8 | -0.6 | -19.3 | -6.1 | 14.9* | -16.5 | 10.5
COc1ccc(-c2nc3c4ccccc4ccn3c2C=O)cc1 | 8.3 | -1.1 | 1.4 | -4.9 | 15.3* | -12.5 | 2.5
CCOC(=O)C1(Cc2ccccc2C)CCCN(C(=O)c2ccc(OC)o2)C1 (centres undefined) | x | 2.2 | 0.2 | -10.6 | x | 1.0 | x
Cc1ccc(C(=O)NCCN2C3=NC[C@@H](Cc4ccccc4)N3C[C@H]2Cc2ccc(O)cc2)cc1Br | 5.5 | 0.8 | 3.4 | 5.2 | 19.8* | -11.8 | 12.3
Cc1ccc(C)c(NC(=S)NCCc2ccc(F)cc2)c1 | -3.8 | 3.1 | 1.5 | -9.0 | 0.9 | -6.4 | x
COC(=O)/C=C1/S/C(=N/NC(=O)c2ccc(Cl)cc2Cl)NC1=O | x | 2.2 | 9.1 | 19.3 | 22.4* | 37.0 | 21.2*
CCOc1ccc(NC(=O)NNC(=O)c2ccc3ccccc3c2O)cc1 | x | 24.1 | 5.4 | 2.2 | x | -115.9 | x
C#CCOCCOCCOCCNc1nc(N2CCN(C(=O)C(Cc3cc4ccccc4[nH]3)n3cc(C(N)Cc4ccc(O)cc4)nn3)CC2)nc(N2CCN(C(=O)C(Cc3cc4ccccc4[nH]3)n3cc(C(N)Cc4ccc(O)cc4)nn3)CC2)n1 (centres undefined) | 6.6 | 3.3 | x | -23.9 | 21.6* | 55.7 | 26.3*
COc1ccc(C(=O)c2coc(-c3ccccc3C(=O)O)c2C(=O)O)cc1 | 3.0 | -10.1 | -11.2 | 5.4 | 6.6 | -2.7 | x
COC(=O)c1ccccc1NC(=O)c1sc(N)nc1C | 8.5 | 5.8 | 2.0 | 22.2 | 14.9* | -8.1 | 6.7
CCOc1ccc(C2NC(=O)NC(C)=C2[N+](=O)[O-])cc1OC (centres undefined) | x | -8.3 | 5.0 | 19.7 | 6.1 | 8.1 | x
SMILES | G6PDH CS | M18AAP inhibitor | HDAC3 inhib | UBC9 SUMO inh | p97 inhibitor | PHOSPHO1 block | p97 inh conf
COc1cc(OC)cc(C(=O)NNC(=S)Nc2ccc(S(N)(=O)=O)cc2)c1 | 10.7 | 10.2 | 1.2 | -4.5 | 20.6* | -45.6 | 24.8*
COCCCNc1nc2nonc2nc1N1CCN2CCCC2C1 (centres undefined) | x | -1.1 | -3.6 | 16.7 | 15.5* | 27.7 | 2.4
C#CCOCCOCCOCCNc1nc(N2CCN(C(=O)[C@H](Cc3cc4ccccc4[nH]3)n3cc([C@@H](N)C(C)CC)nn3)CC2)nc(N2CCN(C(=O)[C@H](Cc3cc4ccccc4[nH]3)n3cc([C@@H](N)Cc4ccc(O)cc4)nn3)CC2)n1 (some centres undefined) | 6.7 | 3.4 | 3.1 | -31.4 | 17.4* | 35.7 | 26.2*
C#CCOCCOCCOCCNc1nc(N2CCN(C(=O)[C@H](Cc3ccc(O)cc3)n3cc([C@@H](N)C(C)CC)nn3)CC2)nc(N2CCN(C(=O)[C@H](Cc3cc4ccccc4[nH]3)n3cc([C@@H](N)CC(C)C)nn3)CC2)n1 (some centres undefined) | 6.1 | -18.5 | 15.2 | -12.9 | 22.0* | 26.2 | 12.6
Nc1nonc1C(=O)NC(c1ccccc1)c1ccccc1 | 2.3 | 4.3 | 11.3 | 11.3 | 2.3 | -20.1 | x
O=C(CCl)Nc1nc(-c2ccco2)c(-c2ccco2)s1 | 15.0 | 36.0* | 4.6 | 81.5* | 17.9* | 8.7 | 42.4*
CC(C)CN1CCC(=O)N(CCO)CC1 | x | -2.7 | -1.4 | 1.7 | x | -41.1 | x
CC1=NN(c2ccccc2)C(=O)/C1=C/c1cccs1 | 9.5 | 17.5 | 10.3 | 86.5 | 17.3* | -6.9 | 6.7
Cc1csc(NC(=O)CSCC(=O)O)c1-c1nc2ccccc2s1 | x | 6.6 | 8.8 | 36.7 | 16.2* | -14.3 | 18.7*
CCn1c(SCC(=O)Nc2nccs2)nnc1-c1ccc(S(=O)(=O)N2CCCCCC2)cc1 | 0.5 | -2.3 | 3.5 | 5.0 | 1.1 | 30.3 | x
O=C(COc1ccc(C2SCCS2)cc1)NNC(=O)C(Cl)Cl | x | 3.2 | 18.5 | -2.9 | 26.4* | 36.4 | 9.3
